Test results as given in the supplement of paper PMC6555819.

Assays:
Assay in all cases: PBM binding z-score (relative to random genomic background probes); higher = stronger binding; sequences stand for … in GC…GCGATTGACAGCGTAGAATGAAGG
[1] = tested on: FXR:RXRa (NR concentration 270 nM, RXRa partner concentration 90 nM)
How it was run: (§1)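 Random background probes are the reference for binding z-scores. These scores derive from regression-normalized fluorescence on custom Agilent 4×180K protein-binding microarrays incubated 1 h with ligand-free nuclear receptor dimers. Binding was detected with antibodies against each partner (one per run).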

[2] = tested on: LXRa:RXRa (NR concentration 270 nM, RXRa partner concentration 90 nM)
How it was run: as §1

[3] = tested on: LXRa homodimer (NR concentration 270 nM)
How it was run: as §1

[4] = tested on: LXRb:RXRa (NR concentration 270 nM, RXRa partner concentration 90 nM)
How it was run: as §1

[5] = tested on: LXRb homodimer (NR concentration 270 nM)
How it was run: as §1

[6] = tested on: PPARa:RXRa (NR concentration 270 nM, RXRa partner concentration 90 nM)
How it was run: as §1

[7] = tested on: PPARg:RXRa (NR concentration 180 nM, RXRa partner concentration 90 nM)
How it was run: as §1

[8] = tested on: PPARg:RXRa 270nM:90nM, anti-RXR (NR concentration 270 nM, RXRa partner concentration 90 nM)
How it was run: as §1

[9] = tested on: PPARg:RXRa 30nM:10nM, anti-RXR (NR concentration 30 nM, RXRa partner concentration 10 nM)
How it was run: as §1

[10] = tested on: PPARg:RXRa 90nM:30nM, anti-RXR (NR concentration 90 nM, RXRa partner concentration 30 nM)
How it was run: as §1

[11] = tested on: PPARg:RXRa DBDmut IVT, anti-RXR (DBD mutation: RXRa K156A/R161A, NR concentration 270 nM, RXRa partner concentration 90 nM)
How it was run: as §1

[12] = tested on: PPARg:RXRa IVT, anti-PPARg (NR concentration 270 nM, RXRa partner concentration 90 nM)
How it was run: as §1

[13] = tested on: PPARg DBDmut:RXRa IVT, anti-PPARg (DBD mutation: PPARg1 K132A/R137A, NR concentration 270 nM, RXRa partner concentration 90 nM)
How it was run: as §1

[14] = tested on: PPARg DBDmut IVT, anti-PPARg (DBD mutation: PPARg1 K132A/R137A, NR concentration 270 nM)
How it was run: as §1

[15] = tested on: PPARg homodimer (NR concentration 180 nM)
How it was run: as §1

[16] = tested on: PXR:RXRa (NR concentration 270 nM, RXRa partner concentration 90 nM)
How it was run: as §1

[17] = tested on: PXR homodimer (NR concentration 270 nM)
How it was run: as §1

[18] = tested on: RARa:RXR (NR concentration 270 nM, RXRa partner concentration 90 nM)
How it was run: as §1

[19] = tested on: RARa homodimer (NR concentration 270 nM)
How it was run: as §1

[20] = tested on: RARb:RXRa (NR concentration 270 nM, RXRa partner concentration 90 nM)
How it was run: as §1

ACTCGGAGGACAAAGGTCTGAGCTACGCCAGTGA was tested, and the PBM binding z-score [1] was -0.108, the PBM binding z-score [2] was -0.415 and the PBM binding z-score [3] was -0.354. It also gave a PBM binding z-score [4] of -0.796, a PBM binding z-score [5] of -0.665 and a PBM binding z-score [6] of 0.582. For the same sequence, the PBM binding z-score [7] was 1.95, the PBM binding z-score [8] was 3.29 and the PBM binding z-score [9] was 1.06. For the same sequence, the PBM binding z-score [10] was 3.02, the PBM binding z-score [11] was -0.243 and the PBM binding z-score [12] was 0.315. The PBM binding z-score [13] was -0.994, the PBM binding z-score [14] was -1.15 and the PBM binding z-score [15] was 0.144. It also gave a PBM binding z-score [16] of -0.428, a PBM binding z-score [17] of -0.379 and a PBM binding z-score [18] of -0.531. It also gave a PBM binding z-score [19] of -0.889 and a PBM binding z-score [20] of 1.3.

Sequence GAGACTGGGGCAAAGCAGGTTACCATAAGGTTGG has a PBM binding z-score [1] of 0.509, a PBM binding z-score [2] of 0.532 and a PBM binding z-score [3] of -0.00898. The PBM binding z-score [4] was 0.677, the PBM binding z-score [5] was -0.382 and the PBM binding z-score [6] was 2.04. The PBM binding z-score [7] was 2.19, the PBM binding z-score [8] was 1.98 and the PBM binding z-score [9] was 0.147. It also gave a PBM binding z-score [10] of 1.35, a PBM binding z-score [11] of 5.26 and a PBM binding z-score [12] of 5.09. The PBM binding z-score [13] was 0.833, the PBM binding z-score [14] was 0.122 and the PBM binding z-score [15] was 1.16. It also gave a PBM binding z-score [16] of 0.725, a PBM binding z-score [17] of 0.197 and a PBM binding z-score [18] of 1.26. It also gave a PBM binding z-score [19] of -0.331 and a PBM binding z-score [20] of 1.14.

Sequence AGTCAAAGTCCAGGACGAGGTAACGTAAAGCACG has a PBM binding z-score [1] of -0.263, a PBM binding z-score [2] of -0.424 and a PBM binding z-score [3] of -0.518. The PBM binding z-score [4] was -0.388, the PBM binding z-score [5] was -0.767 and the PBM binding z-score [6] was 0.01. It also gave a PBM binding z-score [7] of 0.733, a PBM binding z-score [8] of -0.294 and a PBM binding z-score [9] of -0.119. It also gave a PBM binding z-score [10] of -0.153, a PBM binding z-score [11] of -0.362 and a PBM binding z-score [12] of -0.000589. For the same sequence, the PBM binding z-score [13] was 0.282, the PBM binding z-score [14] was 0.0417 and the PBM binding z-score [15] was -0.362. For the same sequence, the PBM binding z-score [16] was -0.248, the PBM binding z-score [17] was -0.347 and the PBM binding z-score [18] was -0.00617. The PBM binding z-score [19] was -0.392 and the PBM binding z-score [20] was 0.916.

Sequence TCTTGTAGATCAAGCAGGTTTAGAAAGCCTGAGT has a PBM binding z-score [1] of 0.0311, a PBM binding z-score [2] of 0.0459 and a PBM binding z-score [3] of -0.387. For the same sequence, the PBM binding z-score [4] was -0.134, the PBM binding z-score [5] was -0.464 and the PBM binding z-score [6] was 0.137. It also gave a PBM binding z-score [7] of -0.639, a PBM binding z-score [8] of 0.91 and a PBM binding z-score [9] of 2.24. It also gave a PBM binding z-score [10] of 1.35, a PBM binding z-score [11] of 1.37 and a PBM binding z-score [12] of 0.0829. It also gave a PBM binding z-score [13] of -0.44, a PBM binding z-score [14] of 0.305 and a PBM binding z-score [15] of -0.478. It also gave a PBM binding z-score [16] of 0.273, a PBM binding z-score [17] of -0.0713 and a PBM binding z-score [18] of -0.152. It also gave a PBM binding z-score [19] of -0.252 and a PBM binding z-score [20] of -0.191.

GATACAGGGTAAGCTAGAGGCCAGAGTATGGAAA was tested, and the PBM binding z-score [1] was -0.252, the PBM binding z-score [2] was -0.448 and the PBM binding z-score [3] was -0.407. The PBM binding z-score [4] was -0.76, the PBM binding z-score [5] was -1.15 and the PBM binding z-score [6] was -0.293. For the same sequence, the PBM binding z-score [7] was 0.319, the PBM binding z-score [8] was -0.0379 and the PBM binding z-score [9] was -0.0812. It also gave a PBM binding z-score [10] of -0.0554, a PBM binding z-score [11] of 0.227 and a PBM binding z-score [12] of 0.424. For the same sequence, the PBM binding z-score [13] was -0.118, the PBM binding z-score [14] was -0.173 and the PBM binding z-score [15] was -0.435. For the same sequence, the PBM binding z-score [16] was -0.38, the PBM binding z-score [17] was -0.17 and the PBM binding z-score [18] was -0.0414. It also gave a PBM binding z-score [19] of -0.543 and a PBM binding z-score [20] of 0.634.

TTGAGTAGGTTAGTCGGGGCATTCAGCCAACATA gave a PBM binding z-score [1] of 0.205, a PBM binding z-score [2] of 0.325 and a PBM binding z-score [3] of 0.413. It also gave a PBM binding z-score [4] of 0.932, a PBM binding z-score [5] of 0.285 and a PBM binding z-score [6] of 1.11. It also gave a PBM binding z-score [7] of 0.307, a PBM binding z-score [8] of 0.997 and a PBM binding z-score [9] of 0.398. For the same sequence, the PBM binding z-score [10] was 0.742, the PBM binding z-score [11] was 3.52 and the PBM binding z-score [12] was 3.36. It also gave a PBM binding z-score [13] of 0.385, a PBM binding z-score [14] of 0.257 and a PBM binding z-score [15] of 0.88. The PBM binding z-score [16] was 0.618, the PBM binding z-score [17] was 0.715 and the PBM binding z-score [18] was 0.545. It also gave a PBM binding z-score [19] of 0.987 and a PBM binding z-score [20] of 0.733.

In the case of TCGAGTAGGTTCGGGGCATTCAGAATGGCGTCGA, the PBM binding z-score [1] is reported as -0.238, the PBM binding z-score [2] is reported as -0.318 and the PBM binding z-score [3] is reported as -0.554. For the same sequence, the PBM binding z-score [4] was -0.184, the PBM binding z-score [5] was -1.07 and the PBM binding z-score [6] was 0.187. The PBM binding z-score [7] was -0.622, the PBM binding z-score [8] was 0.0439 and the PBM binding z-score [9] was 0.452. For the same sequence, the PBM binding z-score [10] was 0.234, the PBM binding z-score [11] was 0.529 and the PBM binding z-score [12] was -0.193. It also gave a PBM binding z-score [13] of -0.804, a PBM binding z-score [14] of -0.918 and a PBM binding z-score [15] of -0.546. The PBM binding z-score [16] was -0.101, the PBM binding z-score [17] was -0.4 and the PBM binding z-score [18] was -0.0228. It also gave a PBM binding z-score [19] of -1.08 and a PBM binding z-score [20] of 0.221.

In the case of AGAATGAGTTTATTAAGATCAGGGAATTGCGGTC, the PBM binding z-score [1] is reported as -0.0233, the PBM binding z-score [2] is reported as -0.176 and the PBM binding z-score [3] is reported as 0.0886. It also gave a PBM binding z-score [4] of -0.353, a PBM binding z-score [5] of 0.198 and a PBM binding z-score [6] of -0.254. The PBM binding z-score [7] was 0.0616, the PBM binding z-score [8] was -0.094 and the PBM binding z-score [9] was -0.0755. The PBM binding z-score [10] was -0.195, the PBM binding z-score [11] was -0.196 and the PBM binding z-score [12] was -0.106. The PBM binding z-score [13] was 0.457, the PBM binding z-score [14] was 0.0162 and the PBM binding z-score [15] was 0.334. For the same sequence, the PBM binding z-score [16] was 1.31, the PBM binding z-score [17] was 2.04 and the PBM binding z-score [18] was 0.154. It also gave a PBM binding z-score [19] of 0.655 and a PBM binding z-score [20] of 0.143.

For CCTTACGGGTCACGAGGTTATAGTACGACGAGCG, the PBM binding z-score [1] was 6.36, the PBM binding z-score [2] was 4.81 and the PBM binding z-score [3] was 0.561. For the same sequence, the PBM binding z-score [4] was 4.06, the PBM binding z-score [5] was 0.224 and the PBM binding z-score [6] was 6.09. It also gave a PBM binding z-score [7] of 7.25, a PBM binding z-score [8] of 6.66 and a PBM binding z-score [9] of 3.38. For the same sequence, the PBM binding z-score [10] was 5.43, the PBM binding z-score [11] was 4.32 and the PBM binding z-score [12] was 5.17. The PBM binding z-score [13] was 1.09, the PBM binding z-score [14] was 0.529 and the PBM binding z-score [15] was 2.24. The PBM binding z-score [16] was 4.61, the PBM binding z-score [17] was 0.539 and the PBM binding z-score [18] was 6.16. The PBM binding z-score [19] was 1.16 and the PBM binding z-score [20] was 4.59.
